# Bioassay records as filed in PubChem BioAssay.
# TEAD-YAP inh: TEAD-YAP interaction inhibition; inhibition, % at 9.12 µM; AID 1259422; HEK-TIYL cells, TEAD-Gal4/YAP UAS-luciferase luminescence; 640,000 tested, 1.4% active; in the data active = inhibition above about 32%
# FBW7 act: activators of human E3 ligase FBW7; AlphaScreen FBW7–phospho-cyclin E peptide binding, activator screen; normalized activity (activation), % at 26.1 µM; 650,000 tested, 0.13% active; AID 1259310; in the data active = normalized activity above about 1.9%;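 also: purified mutant Fbw7 with reduced substrate affinity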
# GPR151 ag: human GPR151 activation; activation, % at 11.2 µM; PathHunter beta-arrestin GPR151 cells, luminescence; Q8TDV0; 650,000 tested, 1% active; in the data active = activation above about 4.9%
# Target sequence (Q8TDV0 whole entry, looked up): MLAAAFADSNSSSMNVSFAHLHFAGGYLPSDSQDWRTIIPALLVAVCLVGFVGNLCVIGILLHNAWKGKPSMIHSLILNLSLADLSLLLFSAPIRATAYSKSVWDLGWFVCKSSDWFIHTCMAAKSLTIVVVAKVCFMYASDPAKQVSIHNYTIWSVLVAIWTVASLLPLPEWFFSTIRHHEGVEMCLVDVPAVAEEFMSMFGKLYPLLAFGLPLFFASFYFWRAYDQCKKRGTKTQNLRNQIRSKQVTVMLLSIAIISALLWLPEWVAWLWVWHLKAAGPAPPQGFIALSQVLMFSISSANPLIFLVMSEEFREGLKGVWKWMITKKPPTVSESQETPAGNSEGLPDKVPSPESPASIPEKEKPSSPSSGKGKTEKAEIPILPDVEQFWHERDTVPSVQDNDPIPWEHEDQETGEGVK
# MITF inh: inhibitors of human MITF; AID 1259374; inhibition, % at 2.6 µM; 650,000 tested, 0.91% active; AlphaScreen MITF homodimerization, bead proximity signal; in the data active = inhibition above about 50%
# A number is an active result; n = inactive; x = no result given; ! = a repeat was not active. An excerpt weighted towards active compounds, which were near 3.5% of everything screened.
SMILES,TEAD-YAP inh,FBW7 act,GPR151 ag,MITF inh
Cc1[nH]n(-c2ccccc2)c(=O)c1/C=N/NC(=O)c1ccc(O)cc1O,n,n,n,59
Cc1ncn(-c2ccc(Nc3cc(-c4nocc4-c4cn[nH]c4C)ccn3)cc2)n1,n,n,n,n
CCS(=O)(=O)N1CCCC(C(=O)N2CCc3ccccc3C2)C1 (stereo unspecified),n,n,n,n
COc1ccc(C(=O)Nc2cc(C(N)=O)ccc2OC)cc1,n,n,n,n
CCCCCC(O)CCC(=O)NNC(=S)Nc1ccccc1 (stereo unspecified),n,n,n,n
CCCC(=O)NC(c1ccc(SC)cc1)c1ccc2cccnc2c1O (stereo unspecified),82,n,n,n
CCC/C(C)=C/Cc1c(O)c2c(c(C)c1OC)COC2=O,66,n,n,n
O=C(CC(O)(C(F)(F)F)C(F)(F)F)Nc1cccc(C(F)(F)F)c1,83.9,n,n,56.2
COc1ccc(SCCCC(=O)Nc2c3c(nn2C)CCC3)cc1,45,n,n,n
O=C(O)c1cc([N+](=O)[O-])ccc1C(=O)Nc1cccc(O)c1,n,n,n,n
COc1ccc(N2C(N)=C(C#N)C(c3ccc(O)c(OC)c3)C3=C2CCCC3=O)cc1 (stereo unspecified),58,n,n,n
Cc1cc(C(=O)COC(=O)c2ccc(O)cc2O)c(C)n1-c1ccccc1,64,n,n,n
CCCNc1nc(N2CCCC(C(=O)N(CC)CC)C2)nc2c1ncn2-c1ccsc1 (stereo unspecified),36.6,n,n,n
COc1cccc(CN2CCN(C3CCN(Cc4ccccc4)CC3)CC2)c1,n,n,n,n
CCCCC(C)(C)[C@H](O)/C=C/[C@H]1C=CC(=O)[C@@H]1CCCCCCC(=O)O,x,x,n,n
CCOc1ccccc1/C=C1\N=C(c2ccc(C)cc2)OC1=O,n,n,n,n
CCOc1ccc(NC(=O)c2ccc(F)c(S(=O)(=O)N(Cc3ccco3)CC3CCCO3)c2)cc1 (stereo unspecified),46,n,n,n
Cc1ccc(-c2ncn(-c3ccc(Nc4nccc(-c5ccc(Cl)nc5)n4)cc3)n2)cn1,n,n,n,n
O=c1cc(-c2ccc3c(c2)OCCO3)oc2ccc([N+](=O)[O-])cc12,n,n,n,n
CCc1cc2c(SCC(=O)c3ccccc3)ncnc2s1,n,n,n,n
O=C1N[C@@H](Cc2c[nH]c3ccccc23)C(=O)N2C[C@@H](NCc3cc4ccccc4s3)C[C@@H]12,n,n,n,n
O=C(Nc1nc(-c2cccc3ccccc23)cs1)c1cc([N+](=O)[O-])ccc1Cl,44,n,n,n
COc1cccc(C2=CC(c3ccccc3C)n3nnnc3N2)c1 (stereo unspecified),44.4,n,n,n
O=C(NC(Cc1ccccc1)c1ccccc1)c1ccco1 (stereo unspecified),n,n,n,n
COC(=O)c1c(NC(=O)/C=C\C(=O)O)sc(Cc2ccccc2)c1C,32,n,n,n
SMILES,TEAD-YAP inh,FBW7 act,GPR151 ag,MITF inh
Cc1cnc(Nc2cccc(N(C)C)c2)nc1Nc1ccc2c(c1)OCO2,39.8,n,n,n
CCCCCCCc1nc2nc(C)cc(=O)n2[nH]1,n,n,n,n
COc1ccc(CNc2ccnc3c(-c4ccccc4)cnn23)cc1,n,1.9,n,n
COc1cc(C(=O)/C=C/Nc2ccc(C)cc2O)cc(OC)c1OC,49,n,n,n
COc1cc(C2CC(=O)c3c(ccc4ccccc34)N2)ccc1OCc1ccccc1 (stereo unspecified),n,n,n,n
CCOC(=O)CCC(=O)Nc1c(C)cccc1C,n,n,n,n
COc1ccc(Br)cc1/C=C1\C(=O)ON=C1C,n,n,n,64.7
COc1ccc(CCNC(=O)c2cc(C)ccc2C)cc1OC,n,n,n,n
CCN(CC)C(=O)CN1CCC2(CC1)NC(=O)c1ccccc1N2,n,n,n,n
O=C(Nc1nnc(C23CC4CC(CC(C4)C2)C3)s1)c1cccs1,32.7,n,n,n
Cc1ccc(C2CC(c3cccs3)=NN2C(=O)CSc2nnc(CNC(=O)COc3ccccc3)n2-c2cccc(C)c2C)cc1 (stereo unspecified),n,n,n,n
O=c1[nH]c2cc3c(cc2cc1CN(CCO)S(=O)(=O)c1ccccc1F)OCO3,n,n,n,n
Cc1cc(C(F)F)n2nc(C(=O)Nc3ccc(C)c(F)c3)nc2n1,n,n,n,n
Cc1ccc2nc(=S)n(C(=O)c3ccccc3F)n2c1,62,n,n,n
Oc1ccc(Nc2nccn3c(-c4cccc(F)c4)cnc23)cc1,65,n,n,n
COCCOC(=O)c1[nH]c2c(c1C)C(=O)CC(c1ccccc1)C2 (stereo unspecified),49,n,n,n
O=C(O)c1cc2c(ccc3ccccc32)o1,n,n,n,n
CSc1cccc(CN2CCN3C(=O)[C@H](Cc4ccc(O)cc4)NC(=O)[C@H]3C2)c1,n,n,n,n
Clc1ccc(SCCN2CCNCC2)cc1,n,n,n,n
c1cc(-n2cnc3c(Nc4ccc(N5CCOCC5)cc4)nc(Nc4ccc(N5CCOCC5)cc4)nc32)cs1,34.8,n,n,n
Cc1cc(/C=C2/C(=N)N3C=CSC3=NC2=O)c(C)n1-c1ccc(Cl)cc1,n,n,n,n
COc1cccc(/C=N/NC(=O)c2cccs2)c1,n,n,n,n
O=C(CSc1ccc([N+](=O)[O-])cn1)Nc1ccc(Oc2ccccc2)cc1,n,n,n,n
COc1ccc(NC(=O)c2nn(-c3ccccc3OC)c(=O)c3ccccc23)cc1OC,n,n,n,n
Cc1ccc(NC(=O)CN2C(=O)C(C)(C)Oc3ccc(C(=O)NC4CCCCC4)cc32)cc1,n,n,n,n
SMILES,TEAD-YAP inh,FBW7 act,GPR151 ag,MITF inh
Cc1ccc(-n2[nH]c(=O)c(-c3ccccn3)c2C)cc1,52,n,n,n
O=C(Nc1ccc(-c2nc3ccccc3[nH]2)cc1)c1ccc(=O)n(Cc2ccccc2)n1,34,n,n,n
CC1Oc2nc3ccccc3cc2CN(Cc2ccc(F)cc2)C1=O (stereo unspecified),32,n,n,n
Cc1cc2c(cc1C)-c1nc3ccccc3cc1C2,54,n,n,n
Cc1ccc(NCCn2c(C)c(C)n3c4c(=O)[nH]c(=O)n(C)c4nc23)cc1Cl,n,n,n,n
COc1ccc(C(c2ccc3cccnc3c2O)N2CCCC2)cc1 (stereo unspecified),83.8,n,n,n
C/C(=N\NC(=O)c1ccc(C(=O)N/N=C(\C)c2ccc(F)cc2)cc1)c1ccc(F)cc1,n,n,n,n
Cc1sc(/C=C(/C#N)C(=O)OC(C)C)cc1Br,n,n,n,n
CCOc1ccc(-c2cc(=O)c3ccc(NC(=O)c4ccncc4)cc3o2)cc1,n,n,n,n
Cn1c(=O)c2c(nc(Cl)n2Cc2c(F)cccc2Cl)n(C)c1=O,n,n,n,n
Oc1ccc(Nc2nccn3c(-c4ccccc4F)cnc23)cc1,83,n,n,n
COc1ccc(C)cc1NC(=O)CCSCCC(=O)Nc1cc(C)ccc1OC,33,n,n,n
O=c1[nH]c2ccc(Br)cc2[nH]c1=O,n,n,n,n
Cc1ncc2c(c1CNS(=O)(=O)c1ccccc1)CCN(C(=O)c1ccsc1)C2,n,n,n,n
O=[N+]([O-])c1cccc(NC(c2ccco2)c2ccc3cccnc3c2O)c1 (stereo unspecified),75,n,n,82
COC(=O)c1ccc(N2CCCCCC2)c(NS(=O)(=O)c2ccc(OC)cc2)c1,57,n,n,n
COc1ccc(NC(=O)c2sc3nc(N)c(C#N)cc3c2N)cc1,n,18,n,n
